Results published in PubChem BioAssay (NCI).
This is part of a sample that, as a whole, favours compounds with a hit. Of some 83,000 tested, about 20% had one in any assay.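 96-well plates, one dose, 48 hours. Percent growth reported; active if below 10.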 Activity calls are given as the source filed them.

Key:
Test in all cases: NCI-60 one-dose screen, 48 h (100 = growth as untreated, 0 = no growth, -100 = all killed)
Settings in all cases: 10 µM unless noted
[1] = tested on: SK-MEL-2 melanoma
[2] = tested on: EKVX NSCLC
[3] = tested on: SN12C renal
[4] = tested on: UO-31 renal
[5] = tested on: TK-10 renal
[6] = tested on: ACHN renal
[7] = tested on: CAKI-1 renal
[8] = tested on: A498 renal
[9] = tested on: MOLT-4 leukemia

Measured: growth

N#CC1=C(/N=C/c2ccccc2)Oc2c(ccc3ccccc23)C1c1ccccc1 (configuration not stated)
inactive: [1] 45.7% | [2] 34.6% | [3] 37.8% | [4] 32% | [5] 45.2% | [6] 34.3% | [7] 24% | [8] 16.3% | [9] 19.8%

COC1=C(OC)C(=O)C(OC)=C(OC)C1=O
active: [9] -24.5%
inactive: [1] 118% | [2] 102% | [3] 94.9% | [4] 81.2% | [5] 124% | [6] 118% | [7] 98.9% | [8] 77.2%

Fc1c[c-]c(-c2ccccn2)c(F)c1.[CH3-].[Pt+2].c1ccc(P(C[PH+](c2ccccc2)c2ccccc2)c2ccccc2)cc1
active: [1] -39% | [2] -12% | [3] -32.2% | [4] -98.2% | [5] -30.5% | [6] -100% | [7] -73.8% | [8] -79.3% | [9] 0%

CC(=O)c1ccc(NCC(=O)Nc2ccccn2)cc1
inactive: [1] 105% | [2] 101% | [3] 106% | [4] 86.4% | [5] 146% | [6] 103% | [7] 87.9% | [8] 104% | [9] 100%

CCSC1=NC2C(N(CC)C(=O)N2CC)N1/N=C/C=C/c1ccccc1[N+](=O)[O-] (configuration not stated)
active: [8] -5.18%
inactive: [1] 50.3% | [2] 46.5% | [3] 19.8% | [4] 34.6% | [5] 70.6% | [6] 25.1% | [7] 19.5% | [9] 15.1%

O=C1OC(c2nc3ccccc3s2)=C/C1=C\c1ccc(O)cc1
inactive: [1] 110% | [2] 102% | [3] 93.9% | [4] 75.8% | [5] 114% | [6] 99.5% | [7] 85.4% | [8] 108% | [9] 102%

COc1ccc(-c2cc(-c3ccc(Nc4nc(Nc5ccc(Cl)cc5)nc(Nc5ccc(Cl)cc5)n4)cc3)nc(N)c2C#N)cc1
active: [2] -27.1% | [4] -46.7% | [5] -67.3% | [6] -59.5%
inactive: [1] 13.1% | [3] 58.3% | [7] 44.2% | [8] 65.7% | [9] 15.9%

NC(=N\N=C/c1ccccc1[N+](=O)[O-])/C(N)=N\N=C/c1ccccc1[N+](=O)[O-]
inactive: [1] 98.4% | [2] 98.5% | [3] 108% | [4] 116% | [5] 99.6% | [6] 109% | [7] 95.2% | [8] 85.9% | [9] 113%

CCOC(CN=Cc1cc(C)c2[nH]c3ccccc3c2c1C)OCC
inactive: [1] 91.4% | [2] 105% | [3] 99.1% | [4] 94.3% | [5] 83.3% | [6] 106% | [7] 105% | [8] 37.5% | [9] 81.2%

O=C(O)c1ccc2c(c1Cl)C(=O)c1ccccc1C2=O
inactive: [1] 70.2% | [2] 20.9% | [3] 98.8% | [4] 93.2% | [5] 130% | [6] 99.1% | [7] 89.4% | [8] 111% | [9] 78.1%

Cn1c2c(c3ccc(Cl)c(Cl)c31)C(C#N)C1(CCNCC1)NC2=O (configuration not stated)
inactive: [1] 11.5% | [2] 46.2% | [3] 44.2% | [4] 31.7% | [5] 38.3% | [6] 26.8% | [7] 29.6% | [8] 44.9% | [9] 15.6%

CC(=O)[C@@H]1CC[C@]2(COS(=O)(=O)c3ccc(C)cc3)CC[C@]3(C)[C@H](CC[C@@H]4[C@@]5(C)CCCNC(C)(C)[C@@H]5CC[C@]43C)[C@@H]12
inactive: [1] 105% | [2] 94% | [3] 78% | [4] 66.3% | [5] 106% | [6] 87.1% | [7] 82.7% | [8] 85.9% | [9] 21.9%

COc1cc(/C=C/C(=O)c2cccc(-n3cc(-c4ccccc4)[nH]c3=O)c2)ccc1O
active: [9] 6.81%
inactive: [1] 56.5% | [2] 70.7% | [3] 27.9% | [4] 36.4% | [5] 81.6% | [6] 34.4% | [7] 45.8% | [8] 116%

CC1=CN2C(=O)C3C4=C(CCCC4)SC3N=C2CN1c1c(C)cccc1C (configuration not stated)
inactive: [1] 116% | [2] 81% | [3] 99.6% | [4] 90.7% | [5] 100% | [6] 96.2% | [7] 81.1% | [8] 92% | [9] 77%

N#Cc1c(N)nn(C(=O)c2ccc(NC(=O)c3ccccn3)cc2)c1-c1ccc(Cl)cc1
inactive: [1] 79.3% | [2] 49.2% | [3] 35% | [4] 54.3% | [5] 24.6% | [6] 12.9% | [7] 26% | [8] 51.1% | [9] 52.9%

Cc1ccc(C(=O)COc2cccc(/C=C3\Oc4ccccc4C3=O)c2)cc1
inactive: [1] 105% | [2] 97.1% | [3] 105% | [5] 114% | [6] 97.6% | [7] 47.6% | [8] 147% | [9] 73.8%
active: [4] -37.1%

C=C1C(=O)O[C@H]2[C@H]1CC/C(COC(=O)C(=O)c1c[nH]c3ccc(OC)cc13)=C\CC[C@@]1(C)O[C@@H]21
active: [1] -60.9% | [2] -4.43% | [3] -48.5% | [4] -96.3% | [5] -56.7% | [6] -67.1% | [7] -56.9% | [8] -98.7% | [9] -28.2%

CN1CCN(CC(=O)Nc2nc(-c3cccc(NS(=O)(=O)c4cccc5c(N(C)C)cccc45)c3)cs2)CC1
inactive: [1] 94.3% | [2] 66.4% | [3] 69.7% | [4] 58.3% | [5] 100% | [6] 82.3% | [7] 67.9% | [8] 96.8% | [9] 46.2%

COc1ccc(-c2nc(SCC(=O)Nc3nc(-c4ccccc4)cs3)[nH]c(=O)c2C#N)cc1
inactive: [1] 90.5% | [2] 101% | [3] 108% | [4] 59% | [5] 117% | [6] 104% | [7] 82.8% | [8] 80.4% | [9] 89.9%

CN(Cc1cnc2nc(N)nc(N)c2n1)c1ccc(C(=O)N[C@@H](CCc2nn[nH]n2)c2nn[nH]n2)cc1
inactive: [1] 75.3% | [2] 85.7% | [3] 36% | [4] 43.1% | [5] 56.4% | [6] 33.6% | [7] 29.3% | [8] 97.2% | [9] 28.2%

COC(=O)[C@H](CSC)N(C)C(=O)[C@@H]1CSSC[C@@H](NC(=O)c2nc3ccccc3cc2O)C(=O)NCC(=O)N1C
inactive: [1] 61.3% | [2] 82.8% | [3] 66.5% | [4] 71.9% | [5] 88.4% | [6] 88% | [7] 104% | [8] 102% | [9] 23.8%

COc1cc(/C=C/C(=O)c2c(C)nc3ccccc3c2C)ccc1OCCCN1CCN(C(=O)c2ccco2)CC1
inactive: [1] 59.3% | [2] 81.7% | [3] 92.5% | [4] 66.7% | [5] 110% | [6] 80.6% | [7] 74.8% | [8] 59.4% | [9] 60.6%

Cc1ccc(CCC(=O)Nc2ncc(Cc3cc(Cl)ccc3Cl)s2)o1
inactive: [1] 65% | [2] 41% | [3] 23.4% | [4] 32% | [5] 57% | [6] 28.8% | [7] 26.2% | [9] 14%
active: [8] 6.53%

O=C1N=c2cc3c(cc2=C/C1=C/c1sc(=S)n(CCc2ccc(O)cc2)c1O)OCCO3
active: [3] 5.51% | [6] 6.54%
inactive: [1] 82.9% | [2] 61.3% | [4] 71.1% | [5] 90.3% | [7] 59.7% | [8] 80.2% | [9] 21.5%

COc1ccc(/C=N\NC(=O)c2cc(-c3ccc(Br)cc3)n(-c3ccc(S(N)(=O)=O)cc3)n2)cc1
inactive: [1] 54.3% | [2] 61.2% | [3] 63% | [4] 50.1% | [5] 29.1% | [6] 44.3% | [7] 26.3% | [9] 62.3%
active: [8] -6.38%

N=c1sc(Cc2ccc(Cl)cc2)cn1CC(=O)c1ccc(F)cc1
inactive: [1] 97.1% | [2] 70.5% | [3] 87.5% | [4] 57.6% | [5] 66.9% | [6] 47.2% | [7] 44.6% | [8] 91.1% | [9] 71.3%

CC1(c2ccccc2)NC(=O)N(NC(=O)CSc2nc(-c3cccs3)nc3ccccc23)C1=O (configuration not stated)
active: [4] -6.98%
inactive: [1] 89.8% | [2] 93% | [3] 100% | [5] 113% | [6] 91.5% | [7] 72.3% | [8] 71.4% | [9] 73.5%

Cc1ccc(Cc2cnc(NC(=O)c3ccc4noc(-c5ccccc5)c4c3)s2)cc1
inactive: [1] 99.7% | [2] 79.1% | [3] 85.9% | [4] 81.9% | [5] 109% | [6] 99% | [7] 78.2% | [8] 102% | [9] 90.2%
